# Screens as filed in PubChem BioAssay.
# Sampled rows, rich in hits. Any-hit rate of the full collection: about 19%.
# HT1080-NT tox – qHTS for induction of synthetic lethality in tumor cells producing 2HG: qHTS for the HT-1080-NT fibrosarcoma cell line | HT-1080-NT fibrosarcoma viability, CellTiter-Glo ATP luminescence, 48 h | Potency, µM (top dose mostly 46.1 µM), most hits filed as cytotoxic | actives 1.6% (n = 360,000);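 also: NT is the 2HG producing partner of a matched IDH1 knockdown line; nearly all actives have a fitted effect of over 55% in size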
#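 HT-1080-NT; 750 cells/well; 5% FBS RPMI; 48 h compound, 37 degrees C; CellTiter-Glo luminescence; curve fitting and curve-class assignment.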
# IL1B secr inh – qHTS for Inhibitors of Inflammasome Signaling: IL-1-beta AlphaLISA Primary Screen | THP-1 LPS/ATP IL-1B secretion, AlphaLISA, 16 h; stronger effect = lower value | activity change, % at 57.5 µM | actives 4.7% (n = 360,000) | AID 743279, 2014; in the data active = activity change below about -50%; inconclusive = mostly about -30% to -49%
#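 THP-1 cells pretreated 1 hr with compounds (up to 57.5 uM final), then stimulated with LPS (250 ng/mL final) plus ATP (1.25 mM final); secreted IL-1B measured by AlphaLISA after 16 hr, decreased signal indicating inhibition.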
# DT40 TDP1 CPT – qHTS for Inhibitors of human tyrosyl-DNA phosphodiesterase 1 (TDP1): qHTS in cells in presence of CPT; Potency, µM (series often up to 46.2 µM), most hits filed as inhibitors; actives 12% (n = 420,000); chicken DT40 Tdp1-/-;hTDP1 cells + 20 nM CPT, ATP luminescence, 48 h; also: nearly all actives have a fitted effect of over 55% in size
#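 Chicken DT40 Tdp1-/- cells stably complemented with human TDP1 were seeded at 400 cells/well in medium containing 20 nM camptothecin, exposed to pin-transferred compounds, and grown at 37 °C for at least 48 hr. Viability was read as ATP luminescence.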
# HT1080 IDH1KD tx – qHTS for induction of synthetic lethality in tumor cells producing 2HG: qHTS for the HT-1080-IDH1KD cell line; Potency, µM (highest dose often 46.1 µM), hits mostly cytotoxic; actives 2% (n = 360,000); HT-1080 IDH1 knockdown viability, ATP luminescence, 48 h
#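 After a 2 h attachment period, IDH1KD HT-1080 cells took pin-transferred compound for 48 h at 37 °C; ATP-based luminescence after 10 min room-temperature reagent incubation reported viability.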
# TDP1 cell noCPT – qHTS for Inhibitors of human tyrosyl-DNA phosphodiesterase 1 (TDP1): qHTS in cells in absence of CPT | DT40 Tdp1-/- hTDP1 cells, no CPT, ATP luminescence, 48 h | Potency, µM (series often up to 46.2 µM), hits mostly inhibitors | actives 15% (n = 420,000) | AID 686978, 2013; also: nearly all actives have a fitted effect of over 55% in size
#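 No-CPT arm: Tdp1-/-;hTDP1 DT40 cells (400/well) plus compounds, incubated ≥48 hr at 37 °C. Readout CellTiter-Glo luminescence.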
# Hits are given with their value; i = inactive; ? = inconclusive; nt = no result shown; [ ] = another dose, or the depositor's remark. Unless noted, calls follow the shape of the dose curve; as a rule, active = well fitted curve in the direction sought with a large enough effect; inconclusive = small, poorly fitted or top-dose-only effect, or another doubt; inactive = no such curve, though single readings can be large; an effect the other way counts as inactive or inconclusive.
SMILES,HT1080-NT tox,IL1B secr inh,DT40 TDP1 CPT,HT1080 IDH1KD tx,TDP1 cell noCPT
CN(CC(=O)Nc1ccc(Br)cc1)Cc1ccccc1,i,-81.1,i,i,i
OC(c1ccc(Cl)cc1)c1nccc2ccccc12 (stereo not drawn),i,i,?,i,?
COC(=O)/C(=C(O)\C=C\c1ccccc1[N+](=O)[O-])c1nc2ccccc2[nH]1,i,?,12µM,i,15µM
COCCn1c(=O)cnc2cnc(OC)nc21,nt,nt,i,nt,i
O=S(=O)(c1ccccc1)N1CCN=C1SCc1cccnc1,i,i,i,i,i
CCC(C)NC(=O)Cc1c(C)c2cc3c(cc2oc1=O)OC(C)(C)CC3 (stereo not drawn),i,i,?,i,15µM
COc1ccc(-c2nc(NC(=O)c3ccco3)sc2C)cc1,i,i,21µM,i,23µM
COc1cccc(-c2ccc(CN3C(C(C)C)C(=O)N(Cc4cn(CCC5OCCO5)nn4)CCS3(=O)=O)cc2)c1OC (stereo not drawn),i,?,21µM,i,?
O=C(NCc1ccccc1)c1ccc2c(=O)n3c(nc2c1)CCCCC3,i,i,i,i,?
COCCNC(=O)C1(C)CCN(C(=O)c2ccc3sccc3c2)C1 (stereo not drawn),i,i,i,i,i
CCCN1CNc2c(c(=O)[nH]c(=S)n2CCc2cccc(C)c2)C1,i,nt,?,i,?
Cc1ccc(C(=O)Nc2ncc(C)s2)o1,?,i,i,?,i
COc1cc(OC)cc(C(=O)NC2CC3CCC(C2)N3Cc2ccco2)c1 (stereo not drawn),i,i,i,i,i
NC(=O)c1cccc(-c2ccnc3c2CC(C(=O)NCc2ccc(F)c(F)c2)O3)c1 (stereo not drawn),nt,i,4.61µM,nt,8.2µM
O=C1C=C(Nc2ccc(F)cc2)c2ccccc2C1=O,?,i,7.3µM,?,9.2µM
Cc1nc([N+](=O)[O-])c(SCC(N)=O)n1Cc1ccccc1,i,i,i,i,?
CCOc1ccc(Nc2cc(C)nc3c(C)cccc23)cc1,?,-62.7,?,?,?
CCOC(=O)C1=C(CSc2nc(CC)c(C)cc2C#N)OC(N)=C(C#N)C1c1ccccc1 (stereo not drawn),i,i,3.3µM,i,23µM
O=C(COc1ccc2c3c(c(=O)oc2c1)CCCC3)N1CCN(c2ccccc2)CC1,i,i,?,i,?
CN1CCC2(CC1)N=C(c1ccc(F)cc1)C(=S)N2C(=O)c1ccc(C(C)(C)C)cc1,?,?,7.31µM,?,5.8µM
CC(=O)c1ccc(NC(=O)C2=CC(c3cccs3)=NS(=O)(=O)N2C)cc1,i,i,?,i,16µM
CCCC/C=C/C(NC(=O)c1ccc(-c2ccccc2)cc1)c1ccccc1 (stereo not drawn),?,i,?,?,?
Oc1ccc(Nc2ncnc3c2oc2ccccc23)cc1,i,i,?,i,15µM
COc1cc(-c2nnc(SCC(=O)NC3CCS(=O)(=O)C3)o2)cc(OC)c1OC (stereo not drawn),i,i,i,i,i
CCn1cc(C(=O)N2CCN(c3cccc(C)c3C)CC2)c2cc(OC)c(OC)cc2c1=O,nt,nt,21µM,nt,21µM
SMILES,HT1080-NT tox,IL1B secr inh,DT40 TDP1 CPT,HT1080 IDH1KD tx,TDP1 cell noCPT
Cc1ccc2[nH]c(=O)c(CN(Cc3cccs3)C(=S)NCC3CCCO3)cc2c1 (stereo not drawn),i,i,?,i,13µM
Cc1cnc(C)c(-c2ccc(F)c3c2OC(CNC(=O)Cc2c(F)cccc2F)C3)n1 (stereo not drawn),nt,nt,i,nt,i
CCOc1cc(C(=O)Nc2cc3c(cc2N2CCCC2)n(C)c(=O)c(=O)n3C)cc(OCC)c1OCC,nt,nt,i,nt,i
Cc1cc(OC2CCCCC2)nc(NCc2ccccc2)n1,i,nt,i,i,i
CCOC(=O)c1ccc(NC(=O)CN2C(=O)CSC(C)C2=O)cc1 (stereo not drawn),i,i,i,i,i
O=C(NNC(=O)C1CCN(Cc2ccc(Cl)c(Cl)c2)CC1)c1cccs1,i,i,i,i,16.4µM
CCN1CCN(CCNC(=O)c2ccc3c(c2)N(Cc2ccc(F)cc2)C(=O)/C(=C/c2ccccc2)S3)CC1,6.5µM,-102,12µM,5.2µM,8.2µM
COc1ccc(Cc2c(C3CCCCC3)nc3c(Cl)cc(C(F)(F)F)cn23)c(C)c1,?,i,18.4µM,?,?
O=C(Nc1cccc(C(F)(F)F)c1)c1ccc2sc([C@H]3C[C@H](O)[C@@H](CO)O3)nc2c1,?,i,?,?,23µM
COc1ccc(C(=O)c2sc(Nc3ccccc3)nc2N)cc1OC,?,-97.5,?,?,?
Cc1cccc(-c2c3c(=O)n(C)c(=O)n(C)c3cn2-c2cc(N)c(Cl)cc2Cl)c1,nt,nt,5.8µM,nt,3.66µM
Nc1ccn([C@@H]2O[C@H](CO)[C@@H](O)[C@H]2O)c(=O)n1,i,i,i,i,i
CCOc1ccccc1NC(=O)CCc1nnc2ccc(N3CCC4(CC3)OCCO4)nn12,i,i,i,i,?
COc1ccc(-c2cc(C(=O)O)c3c(C)nn(-c4ccccn4)c3n2)cc1,i,i,i,i,i
CC1=C(C(=O)OCCCBr)C(c2ccc3c(c2)OCO3)NC(=O)N1 (stereo not drawn),i,i,25.9µM,i,23.1µM
CCN(CC)S(=O)(=O)c1ccc(-n2c(=O)c(C(C)C)c(C)n2C)cc1,i,i,i,i,?
CCOC(=O)c1ccc(NC(=O)c2nc[nH]c2C(=O)NCCCCCNC(=O)OC(C)(C)C)cc1,i,i,?,i,18µM
CC(C)(C)CC(=O)NCC(c1ccc2c(c1)OCO2)N1CCOCC1 (stereo not drawn),nt,nt,i,nt,i
CC1=C(C(=O)NCc2ccccn2)C2(CCC(C)CC2)OC1=O (stereo not drawn),i,i,i,i,i
CCc1cc(/C=C/c2ccnc3ccccc23)ccc1N(C)C,nt,nt,5.01µM,nt,2.82µM
CCCC(=O)NC1CCc2cc(OC)c(OC)c(OC)c2-c2ccc(OC)c(=O)cc21 (stereo not drawn),?,i,0.0164µM,?,0.0164µM
CC(C)(C)c1ccc(CNc2cc(N3CCOCC3)ccc2[N+](=O)[O-])cc1,i,i,?,i,?
O=C(Cc1ccccc1)CC(CC(=O)c1ccccc1)c1ccccc1 (stereo not drawn),i,i,16.4µM,i,23.1µM
O=C1COc2ccc(S(=O)(=O)CCC(=O)N3CCN(c4cccc(Cl)c4)CC3)cc2N1,?,i,10.3µM,?,18.4µM
COc1cccc(C(=O)NCC(c2ccc(N(C)C)cc2)N2CCc3ccccc32)c1OC (stereo not drawn),nt,nt,15µM,nt,15µM
